Experimental findings from PubChem BioAssay are described below.

Active and inactive are the calls of the source.

In one experiment the test system is PRMT1 (protein arginine N-methyltransferase 1). As to the kind of experiment: PRMT1 binders on small-molecule microarrays, primary screen, biochemical, small-molecule microarray, 635 nm fluorescence (AID 1088).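 Note: binding of Prmt1 protein to compounds spotted on small-molecule microarray slides.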 Conditions: small-molecule microarray binding, higher = more signal.
Take `Cc1ccc(S[C@]2(C(=O)NCc3ccccc3)CC(=O)N(C(C)C)[C@@H]2c2ccc(CO)cc2I)cc1`: the composite z-score worked out at 0.448.
Still for that read-out and setting: with `CC(C)C(O)C1C=CC2C(=O)N(C)C(=O)C2N1N(c1ccccc1)c1ccccc1` (stereo unspecified) the figure was -2.15; with `O=C1OCC=C[C@H]2OC34C=CCN(Cn5nnc6ccccc65)C(=O)[C@H]3N(CCCCCCO)C(=O)[C@@H]4[C@@H]12` (stereo partly specified), -0.184; with `COC(=O)[C@@]1(Cc2ccccc2)[C@H]2c3cc(C(=O)N4CCCC4)n(Cc4cc(F)cc5c4OCOC5)c3C[C@H]2CN1C(=O)c1ccccc1`, -0.149.
The same measure, in the same setting: in the case of `O=C(O)[C@H](Cc1ccccc1)n1cc(-c2ccccn2)nn1` it was 0.427.
The same measure, in the same setting: with `CN(C)CCCNC(=O)[C@@]1(c2ccc([N+](=O)[O-])cc2)CC(=O)N(CC23CC4CC(CC(C4)C2)C3)[C@@H]1c1ccc(CO)cc1` the figure was 1.53; with `CCOC(=O)C[C@H]1[C@H](OC(=O)c2ccc(-c3ccccc3)cc2)[C@@H](NC(=O)c2ccc3ccccc3n2)c2cc(OCCCO)ccc2N1C(=O)c1ccccc1`, 1.52.
For the molecule `CCOC(=O)C1=CC[C@@H](c2ccccc2)N(S(=O)(=O)c2ccc(C)cc2)C1`, the composite z-score was -0.363.
Same read-out and setting: in the case of `CCOC(=O)[C@H]1C/C=C/C[C@H](C(=O)OCC)C(=O)O[C@H]2[C@@H](OC)O[C@H](CO)[C@@H](OC(=O)Nc3ccc(OC)cc3)[C@@H]2OC1=O` it was 1.49.
On the same count and under the same terms, with `COC(=O)[C@H](Cc1ccccc1)N1CC(/C=C/C2CC2)=C[C@@H]1[C@@H](O)Cc1ccccc1` the figure was 1.46; with `Cc1ccc(F)cc1S(=O)(=O)N[C@@H]1CCN(Cc2ccc(Oc3ccccc3)cc2)C1`, -0.434.
On the same count and under the same terms, in the case of `COCCOC(=O)N1C(=O)[C@@]2(c3cc(C#Cc4ccc(OC)cc4)ccc31)[C@H](C(=O)NC[C@H](O)c1ccccc1)[C@H]1C(=O)O[C@H](c3ccccc3)[C@H](c3ccccc3)N1[C@@H]2c1ccc(O)cc1` it was 1.54; in that of `CN(C)CCCNC(=O)[C@@H]1c2ccccc2C(=O)N(CC23CC4CC(CC(C4)C2)C3)[C@H]1c1ccc(CO)cc1`, 1.53; in that of `CCOC(=O)[C@@H]1[C@@H]2C(=O)N(CC)C(=O)[C@@H]2C[C@@H]1Sc1ccccc1`, 0.814.
`CC(C)C(=C=CC[C@@H](O)c1ccccc1OCCO)C[C@@H](O)COCc1ccccc1`: the composite z-score was found to be 1.29.

System in the next experiment: not listed separately
Nature of the experiment: yeast growth modulation, basal conditions, primary screen, YJM789 clinical isolate, OD600, 24 h (AID 1089).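 Note: growth of clinical yeast isolate S. cerevisiae YJM 789 seeded 1000 cells per well; test concentration not given here.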 To be noted: S. cerevisiae YJM789 growth, higher = more signal, called active from +8 up or from −8 down.
As for `CC(C)C(O)C1C=CC2C(=O)N(C)C(=O)C2N1Nc1ccccc1` (stereo unspecified), the z-score is 0.324 (inactive).
In the case of `Cc1c(NC(=O)/C(C#N)=C/C=C/c2ccc(N(C)C)cc2)c(=O)n(-c2ccccc2)n1C`, the z-score is -0.0755 (inactive).
The same measure, in the same setting: with `COc1cc(CO)cc(I)c1O[C@H]1C=C(C(=O)NCCO)C[C@@H](N(Cc2ccc(F)cc2)C(=O)C2CCCO2)[C@@H]1O` (stereo partly specified) the figure was -0.558 (inactive); with `O=C1C[C@@](C(=O)NCC(F)(F)F)(c2ccc([N+](=O)[O-])cc2)[C@@H](c2ccc(CO)cc2)N1C1CCCCC1`, -0.748 (inactive).
Still for that read-out and setting: with `COC(=O)Cn1c(C(=O)N2CCCC2)cc2c1C[C@H]1CN(C(=O)c3ccccc3)[C@@](Cc3ccc(F)cc3)(C(=O)OC)[C@@H]21` the figure was -1.98 (inactive); with `O=C(CS)NCCCCCCNC(=O)[C@H]1C[C@H]2C(=O)N[C@@H](Cc3ccccc3)C(=O)N2[C@H]1c1cccc(OCCO)c1`, 0.646 (inactive).
On to `COc1cc2c(cc1OC)CN(C(=O)[C@H]1[C@@H]3C(=O)O[C@@H](c4ccccc4)[C@@H](c4ccccc4)N3[C@@H](c3ccc(OCCO)cc3)[C@]13C(=O)Nc1ccc(C#CC4(O)CCCCCC4)cc13)CC2`, for which the z-score was 3.2 (inactive).
The same measure, in the same setting: in the case of `O=C1O[C@H](c2ccccc2)[C@H](c2ccccc2)N2[C@H]1[C@@H](C(=O)O)[C@]1(C(=O)Nc3ccccc31)[C@H]2c1ccc(O)cc1` it was 1.34 (inactive); in that of `CC(=O)N1Cc2ccccc2C[C@]2(N=C(c3ccc(OCCCO)cc3)O[C@@H]2c2ccccc2)C1=O`, 0.369 (inactive).
In the case of `Cc1ccc(S[C@]2(C(=O)O)CC(=O)N(Cc3ccccc3Cl)[C@@H]2c2ccc(CO)cc2)cc1`, the z-score was -0.0285 (inactive).
The same measure, in the same setting: in the case of `COc1c(C)cc(-c2cc3c(c(-c4ccccc4)n2)[Si](C(C)C)(C(C)C)OC3)cc1C` it was 0.105 (inactive); in that of `O=C(CCCCCCC(=O)Nc1ccccc1)N/N=C/c1ccccc1`, 0.507 (inactive).
As to `CCOC(=O)C[C@H]1[C@H](OC(=O)Cc2ccc3c(c2)OCO3)[C@@H](NC(=O)C2CCCCC2)c2cc(OCCCO)ccc2N1C(=O)c1ccc2ccccc2n1`, the z-score was 0.327 (inactive).
Same read-out and setting: in the case of `O=C(NC1CC1)[C@@H]1c2ccccc2C(=O)N(Cc2ccccc2)[C@H]1c1ccc(CO)cc1` it was 0.763 (inactive).
The same measure, in the same setting: with `NC(N)=NCc1cn(CCc2c[nH]c3ccccc23)nn1` the figure was -0.289 (inactive); with `COCCCNC(=O)[C@@]1(Sc2ccc(C)cc2)CC(=O)N(Cc2cc(C(F)(F)F)cc(C(F)(F)F)c2)[C@@H]1c1ccc(CO)cc1`, -0.157 (inactive).
The same measure, in the same setting: in the case of `O=C1O[C@@H](c2ccccc2)[C@@H](c2ccccc2)N2[C@@H](c3ccc(O)cc3)[C@]3(C(=O)Nc4ccc(C#CC5=CCCCC5)cc43)[C@@H](C(=O)N3CCN(c4ncccn4)CC3)[C@H]12` it was 0.922 (inactive).
Take `COCCOC(=O)N1C(=O)[C@@]2(c3cc(C#CC4=CCCCC4)ccc31)[C@H](c1ccccc1OCCO)N1[C@H](c3ccccc3)[C@H](c3ccccc3)OC(=O)[C@H]1[C@@H]2C(=O)N1CCc2cc(OC)c(OC)cc2C1`: the z-score was 1.83 (inactive).
For `CC[C@H]1C2=C3C(CC[C@H]4C(OCc5ccc(F)cc5C(F)(F)F)OC[C@](C)([C@@H]34)N(C(=O)OC(C)(C)C)C2)C2COC(=O)OCC21` (stereo partly specified), the z-score was 0.416 (inactive).
Same read-out and setting: in the case of `CO[C@H]1O[C@H](CO)[C@@H](OC(=O)Nc2ccccc2-c2ccccc2)[C@H](OC(=O)Nc2ccc3c(c2)OCO3)[C@@H]1OC(=O)Nc1ccc2c(c1)OCO2` it was 2.06 (inactive).
On to `COCCCNC(=O)[C@@]1(Sc2ccc(C)cc2)CC(=O)N(C2Cc3ccccc3C2)[C@@H]1c1ccc(CO)cc1I`, for which the z-score was -0.881 (inactive).
Turning to `Cc1ccc(S[C@]2(C(=O)NCc3ccccc3)CC(=O)N(C(C)C)[C@@H]2c2ccc(CO)cc2I)cc1`, the z-score is -2.82 (inactive).
Same read-out and setting: in the case of `CC(C)C(O)C1C=CC2C(=O)N(C)C(=O)C2N1N(c1ccccc1)c1ccccc1` (stereo unspecified) it was 1.01 (inactive); in that of `O=C1OCC=C[C@H]2OC34C=CCN(Cn5nnc6ccccc65)C(=O)[C@H]3N(CCCCCCO)C(=O)[C@@H]4[C@@H]12` (stereo partly specified), -1.47 (inactive).
Consider `COC(=O)[C@@]1(Cc2ccccc2)[C@H]2c3cc(C(=O)N4CCCC4)n(Cc4cc(F)cc5c4OCOC5)c3C[C@H]2CN1C(=O)c1ccccc1`, for which the z-score is 1.33 (inactive).
The same measure, in the same setting: in the case of `O=C(O)[C@H](Cc1ccccc1)n1cc(-c2ccccn2)nn1` it was 0.445 (inactive); in that of `CN(C)CCCNC(=O)[C@@]1(c2ccc([N+](=O)[O-])cc2)CC(=O)N(CC23CC4CC(CC(C4)C2)C3)[C@@H]1c1ccc(CO)cc1`, -22.2 (active).
On the same count and under the same terms, in the case of `CCOC(=O)C[C@H]1[C@H](OC(=O)c2ccc(-c3ccccc3)cc2)[C@@H](NC(=O)c2ccc3ccccc3n2)c2cc(OCCCO)ccc2N1C(=O)c1ccccc1` it was 0.617 (inactive); in that of `CCOC(=O)C1=CC[C@@H](c2ccccc2)N(S(=O)(=O)c2ccc(C)cc2)C1`, 0.483 (inactive); in that of `CCOC(=O)[C@H]1C/C=C/C[C@H](C(=O)OCC)C(=O)O[C@H]2[C@@H](OC)O[C@H](CO)[C@@H](OC(=O)Nc3ccc(OC)cc3)[C@@H]2OC1=O`, 1.04 (inactive).
Still for that read-out and setting: with `COC(=O)[C@H](Cc1ccccc1)N1CC(/C=C/C2CC2)=C[C@@H]1[C@@H](O)Cc1ccccc1` the figure was 0.107 (inactive); with `Cc1ccc(F)cc1S(=O)(=O)N[C@@H]1CCN(Cc2ccc(Oc3ccccc3)cc2)C1`, -21.2 (active).
Regarding `COCCOC(=O)N1C(=O)[C@@]2(c3cc(C#Cc4ccc(OC)cc4)ccc31)[C@H](C(=O)NC[C@H](O)c1ccccc1)[C@H]1C(=O)O[C@H](c3ccccc3)[C@H](c3ccccc3)N1[C@@H]2c1ccc(O)cc1`, the z-score is 0.254 (inactive).
Still for that read-out and setting: with `CN(C)CCCNC(=O)[C@@H]1c2ccccc2C(=O)N(CC23CC4CC(CC(C4)C2)C3)[C@H]1c1ccc(CO)cc1` the figure was -0.0129 (inactive); with `CCOC(=O)[C@@H]1[C@@H]2C(=O)N(CC)C(=O)[C@@H]2C[C@@H]1Sc1ccccc1`, -0.624 (inactive); with `CC(C)C(=C=CC[C@@H](O)c1ccccc1OCCO)C[C@@H](O)COCc1ccccc1`, -19.2 (active).
